Inconclusive results are not listed. A number with no mark means an inactive call. The source made the active and inactive calls. Calls follow the shape of the dose curve; as a rule, active = well fitted cell-killing curve with a large enough effect in the repeat runs; inconclusive = weak or mixed curves; inactive = flat fitted curve, though single readings scatter.
Experiment: qHTS assay to identify small molecule antagonists of the TGF-beta/Smad signaling pathway - cell viability counter screen (AID 1346824); also: nearly all actives have a fitted effect of over 50% in size
Settings: SBE-bla HEK293T viability, CellTiter-Glo luminescence; series mostly up to 76.8 µM; viability change, negative = cytotoxic: at the top concentration
Text: U.S. Tox21 Program National Center for Advancing Translational Sciences [NCATS] NIH Chemical Genomics Center [NCGC] U.S. Environmental Protection Agency [EPA] National Institutes of Environmental Health Sciences [NIEHS] National Toxicology Program [NTP] U.S. Food and Drug Administration [FDA] Tox21 Assay Overview: Transforming growth factor beta (TGF-beta) superfamily consists of a large number of structurally related dimeric proteins that act as hormones or local mediators in regulating a wide range of biological functions. This superfamily includes TGF-betas themselves, the bone morphogenetic proteins (BMPs) and the activins. These ligands induce oligomerization of serine/threonine receptor kinases and phosphorylate the cytoplasmic signaling molecules of Smad protein family. CellSensor SBE-bla HEK 293T cell line (Life Technologies, Carlsbad, CA), responsive to TGF-beta was used to screen Tox21 10K compound library for identification of agonists/antagonists of the Smad signaling pathway. This cell line contains a beta-lactamase reporter gene under control of the Smad binding element (SBE) stably integrated into HEK 293T cells. Also cytotoxicity of the compounds was tested in parallel by measuring the cell viability using CellTiter-Glo assay system in the same wells.
Tox21 Assay Protocol Summary: SBE-bla HEK 293T cells were dispensed at 4,000/well in 5 uL of assay medium into black wall/clear-bottom 1536-well plates using a Multidrop Combi (ThermoFisher Scientific, Waltham, MA) dispenser. After the assay plates were incubated at 37 C and 5% CO2 for an overnight, 23 nL of compounds dissolved in DMSO, positive controls or DMSO only was transferred to the assay plate by a Pintool station (Kalypsys, San Diego, CA). Compound transfer was followed by the addition of 1 uL of 0.25 ng/mL TGF-beta1 or assay buffer using two separate tips of Flying Reagent Dispenser (FRD, Aurora Discovery, San Diego, CA). The assay plates were incubated at 37 C and 5% CO2 for 5 hr. One uL of LiveBLAzer B/G FRET substrate (Life Technologies) was added using a Flying Reagent Dispenser (FRD, Aurora Discovery, San Diego, CA) and the plates were incubated at room temperature for 2 hr. Fluorescence intensity (405 nm excitation, 460 nm and 530 nm emissions) was measured using an Envision plate reader (PerkinElmer, Shelton, CT). For cytotoxicity read, 4 uL of CellTiter-Glo reagent (Promega Corporation, Madison, WI) was added to each well of the assay plates using FRD. After 30 min incubation at room temperature, the luminescence intensity was measured using ViewLux plate reader (PerkinElmer).
% is scaled to controls: 0 for no effect and ±100 for the full control effect; potency is read from the fitted curve at half-maximal effect.

For C[n+]1ccn(Cc2ccccc2)c1, which “viability change, negative = cytotoxic” value is on record?
Its value is 11.2%.

Which “viability change, negative = cytotoxic” value does the source give for CC1(C)CCC(C)(C)c2cc(C(=O)Nc3ccc(C(=O)O)cc3)ccc21 here?
Its value is 0.215%.

With CCN(CC)CCNC(=O)c1c(C)[nH]c(/C=C2\C(=O)Nc3ccc(F)cc32)c1C as the molecule, how does the “viability change, negative = cytotoxic” value read?
The value was -9.08% [at 35.3 µM].

With CC(C)CCCCCCCCCCCCCCC(=O)O as the molecule, how does the “viability change, negative = cytotoxic” value read?
Its value is 0.643%.

With NC(=O)N1C(=O)C(C(=O)c2cc(Cl)cs2)c2cc(F)c(Cl)cc21 (stereo not given) as the molecule, how does the “viability change, negative = cytotoxic” value read?
Its value is -6.87%.

Which “viability change, negative = cytotoxic” value does the source give for N#CSc1ccc(N)c([N+](=O)[O-])c1 here?
Its value is -5.99%.

With COC(=O)c1cc(Cl)ccc1OC as the molecule, how does the “viability change, negative = cytotoxic” value read?
The value was 1.91% [at 35.3 µM].

For OC1(c2ccc(Cl)c(C(F)(F)F)c2)CCN(CCCC(c2ccc(F)cc2)c2ccc(F)cc2)CC1, which Potency is on record?
Its Potency is 19 µM (active).

For CCCCCCCCCCCCCCCS(=O)(=O)Oc1ccccc1, which “viability change, negative = cytotoxic” value is on record?
The value was -0.15% [at 35.3 µM].

With COc1cccc(N)c1 as the molecule, how does the “viability change, negative = cytotoxic” value read?
Its value is 4.79%.

With COc1ccc(-c2ccc3cc(C(=O)O)ccc3c2)cc1C12CC3CC(CC(C3)C1)C2 as the molecule, how does the “viability change, negative = cytotoxic” value read?
The value was -1.51% [at 35.3 µM].

With CCC(C)Nc1ccc(NC(C)CC)cc1 (stereo not given) as the molecule, how does the Potency read?
The Potency was 25 µM (active).

With CCCCC(CC)COC(=O)c1ccccc1C(=O)O (stereo not given) as the molecule, how does the “viability change, negative = cytotoxic” value read?
Its value is 3.81%.

With CC(=O)SC[C@@H](Cc1ccccc1)C(=O)NCC(=O)OCc1ccccc1 as the molecule, how does the “viability change, negative = cytotoxic” value read?
Its value is -14.2% [at 35.3 µM].

Which “viability change, negative = cytotoxic” value does the source give for N#CC1(c2ccc(F)cc2)CCC(=O)CC1 here?
The value was -1.17% [at 35.3 µM].

With Oc1c(Cl)cc(Cl)c2cccnc12 as the molecule, how does the “viability change, negative = cytotoxic” value read?
The value was 0.609% [at 35.3 µM].

Which “viability change, negative = cytotoxic” value does the source give for CC(=O)S[C@@H]1CC2=CC(=O)CC[C@]2(C)[C@H]2CC[C@@]3(C)[C@@H](CC[C@@]34CCC(=O)O4)[C@H]12 here?
The value was -6.98%.

For O=c1cccccc1O, which “viability change, negative = cytotoxic” value is on record?
Its value is 1.11%.

Which “viability change, negative = cytotoxic” value does the source give for CS(=O)(=O)CCNCc1ccc(-c2ccc3ncnc(Nc4ccc(OCc5cccc(F)c5)c(Cl)c4)c3c2)o1 here?
The value was 0.71% [at 35.3 µM].

For O=C(O)c1ccc(Cl)c(Cl)c1, which “viability change, negative = cytotoxic” value is on record?
Its value is -5.67%.

Which Potency does the source give for Cc1cc(O)c2ccccc2c1O here?
The Potency was 19 µM (active).

Which “viability change, negative = cytotoxic” value does the source give for CCCCCCOC(=O)c1ccc(O)cc1 here?
The value was -16.5%.

With CN(C)[C@@H]1C(=O)C(C(N)=O)=C(O)[C@@]2(O)C(=O)C3=C(O)c4c(O)cccc4C[C@H]3C[C@@H]12 as the molecule, how does the “viability change, negative = cytotoxic” value read?
The value was -8.47% [at 35.3 µM].

For O=C1c2c(O)ccc(Nc3ccc(CCO)cc3)c2C(=O)c2c([N+](=O)[O-])ccc(O)c21, which “viability change, negative = cytotoxic” value is on record?
The value was -5.46%.

For CCOc1ccc2nc3cc(N)ccc3c(N)c2c1, which “viability change, negative = cytotoxic” value is on record?
Its value is -0.403% [at 35.3 µM].

For O=c1[nH]cnc2nc[nH]c12, which “viability change, negative = cytotoxic” value is on record?
Its value is 10.1% [at 35.3 µM].

For CCCCCCCCCOC(=O)c1ccc(O)cc1, which “viability change, negative = cytotoxic” value is on record?
The value was -24.6%.

Which “viability change, negative = cytotoxic” value does the source give for O=C(O)c1c(Cl)cccc1Cl here?
Its value is -6.87%.

With C=CC(=O)OCC(CO)(COCC(COC(=O)C=C)(COC(=O)C=C)COC(=O)C=C)COC(=O)C=C as the molecule, how does the Potency read?
Its Potency is 48.4 µM (active).

For CC[C@H](c1ccc(O)cc1)[C@@H](CC)c1ccc(O)cc1, which Potency is on record?
The Potency was “inactive”.

With C/C=C(\C)C(=O)OCc1ccccc1 as the molecule, how does the “viability change, negative = cytotoxic” value read?
Its value is -6.93%.

For O=C(OC[C@H]1O[C@@H](OC(=O)c2cc(O)c(O)c(OC(=O)c3cc(O)c(O)c(O)c3)c2)[C@H](OC(=O)c2cc(O)c(O)c(OC(=O)c3cc(O)c(O)c(O)c3)c2)[C@@H](OC(=O)c2cc(O)c(O)c(OC(=O)c3cc(O)c(O)c(O)c3)c2)[C@@H]1OC(=O)c1cc(O)c(O)c(OC(=O)c2cc(O)c(O)c(O)c2)c1)c1cc(O)c(O)c(OC(=O)c2cc(O)c(O)c(O)c2)c1, which viability change, negative = cytotoxic is on record?
The viability change, negative = cytotoxic was 3.78% [at 15.8 µM].

Which Potency does the source give for CCCC1O[C@@H]2C[C@H]3[C@@H]4CCC5=CC(=O)C=C[C@]5(C)[C@H]4[C@@H](O)C[C@]3(C)[C@]2(C(=O)CO)O1 (stereo not given in full) here?
The Potency was “inactive”.

For CCCCCCCC(=O)[O-].CCCCCCCC(=O)[O-].[Zn+2], which “viability change, negative = cytotoxic” value is on record?
Its value is -0.682% [at 35.3 µM].

For C[C@H]1[C@H]2CC[C@H]3[C@@H]4CC=C5C[C@@H](N(C)C)CC[C@]5(C)[C@H]4CC[C@]23CN1C, which “viability change, negative = cytotoxic” value is on record?
The value was 0.264% [at 35.3 µM].

Which Potency does the source give for CC(C)(C)c1ccc(C(=O)CCCN2CCC(OC(c3ccccc3)c3ccccc3)CC2)cc1 here?
Its Potency is 21.3 µM (active).

Which “viability change, negative = cytotoxic” value does the source give for O=C1Cc2cc(CCN3CCN(c4nsc5ccccc45)CC3)c(Cl)cc2N1 here?
The value was -16.9% [at 35.3 µM].

For COCCCC/C(=N\OCCN)c1ccc(C(F)(F)F)cc1, which “viability change, negative = cytotoxic” value is on record?
Its value is -12.6% [at 35.3 µM].

For O=C1C=CC(=O)N1c1ccc(Cc2ccc(N3C(=O)C=CC3=O)cc2)cc1, which “viability change, negative = cytotoxic” value is on record?
The value was -9.85%.

Which Potency does the source give for CCCCCCCCCCCCCC[P+](CCCC)(CCCC)CCCC (tested in a mixture with another compound) here?
Its Potency is 27.7 µM (active).

Reference: PubChem BioAssay (Tox21)
